Experimental data taken from PubChem BioAssay AID1654 (Sanford-Burnham Center for Chemical Genomics, 2009).
Hit rate of the full screen: of about 290,000 compounds, about 1,500 (0.52%) were called active. The sample as a whole holds a higher share of actives than the screen did. Unmarked numbers belong to inactive results. Cut-off read from the data, not from the text of the source: active = inhibition above about 50%; inactive = the rest.

target: Dual specificity protein phosphatase 3 (Homo sapiens) (UniProt P51452); test: inhibition of human DUSP3 activity – biochemical, absorbance, uHTS, primary screen (AID 1654); conditions: recombinant VHR phosphatase, pNPP absorbance, at 13.3 µM, active compounds read high
Sequence (P51452 whole entry, looked up): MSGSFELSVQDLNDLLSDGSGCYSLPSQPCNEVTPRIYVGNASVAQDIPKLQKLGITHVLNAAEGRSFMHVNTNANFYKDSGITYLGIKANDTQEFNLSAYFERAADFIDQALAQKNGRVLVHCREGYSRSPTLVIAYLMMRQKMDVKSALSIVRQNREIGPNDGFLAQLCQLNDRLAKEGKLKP

In order of rising inhibition:
1. COC(=O)Cc1cnc(NC(=O)CSc2nc(C(C)C)cc(=O)[nH]2)s1  -28.8%
2. COc1ccc(NC(=S)N2CCCC(CO)C2)c(OC)c1 (stereo not drawn)  -17.2%
3. COc1cc(/C=C2\C(=N)N3N=C(CC(=O)N4CCOCC4)SC3=NC2=O)cc(OC)c1OC  -15.7%
4. O=C(O)CC(CC(=O)N1CCOCC1)c1ccccc1 (stereo not drawn)  -12.8%
5. O=C(O)C1=NN(c2c(F)c(F)cc(F)c2F)C(=O)CC1  -11.9%
6. CC(=O)c1ccc(S(=O)(=O)NCc2nnnn2-c2ccccc2)cc1  -9.1%
7. COc1ccc(CN(C)C(=O)c2cc(-c3ccc(C)cc3C)nc3ccccc23)c(OC)c1OC  -8.1%
8. CC(=O)N1CCc2cc(S(=O)(=O)NC3CCCCC3)ccc21  -7.7%
9. Cc1[nH]c2ccccc2c1/C=N\NC(=O)Cn1nnc(-c2ccccc2)n1  -6.7%
10. COc1ccc(S(=O)(=O)N(CC(=O)NCc2ccco2)c2ccc(F)cc2)cc1  -4.2%
11. CCn1c(=S)sc2c(=O)n(CC(=O)Nc3cccc(Br)c3)c(C)nc21  -3.6%
12. Cc1cc(=O)oc2c3c(cc(OCC(=O)NCc4ccccn4)c12)OC(C)(C)CC3  -2.9%
13. Cc1cc(C)cc(NC(=S)NCCCN2CCOCC2)c1  -2.7%
14. N=c1oc2ccccc2cc1C(=O)NCc1ccccc1  -2.5%
15. CC(C)c1ccc2c(c1)c(SC(C)(C)C)c(CC(C)(C)C(=O)O)n2Cc1ccc(Cl)cc1  -1.6%
16. Cc1ccc(S(=O)(=O)N(CC(=O)Nc2cccnc2)c2ccc(Br)cc2)cc1  -1.5%
17. COc1ccc(CN(C)C(=S)Nc2ccc(Cl)cc2Cl)cc1  -0.1%
18. Cc1cccc(C)c1NC(=O)C(Cl)C(=O)c1ccccc1 (stereo not drawn)  0%
19. CCOc1c(Br)cc(/C=C2\C(=O)N(CCC#N)N=C2C)cc1OC  0.9%
20. CC(=O)c1ccc(OC(=O)N2CCOCC2)cc1  1.7%
21. Cn1c(CCc2ccccc2)nnc1SCC(N)=O  2.3%
22. Cc1c(Cl)cccc1NC(=S)NCC(O)c1ccccc1 (stereo not drawn)  2.3%
23. CN(CC(=O)Nc1c(Cl)cccc1Cl)C(=O)c1ccncc1  2.5%
24. CCOC(=O)c1ccc(NC(=O)c2nc[nH]c2C(=O)N[C@@H](CCCCNC(=O)OC(C)(C)C)C(=O)OC(C)(C)C)cc1  3.3%
25. COCCCNC(=O)C1CC(=O)N(c2ccc(C)cc2)C1 (stereo not drawn)  3.4%
26. CCc1nnc(NC(=O)c2sc3nc(C)cc(COC)c3c2N)s1  3.9%
27. CC1CCN(C(=O)c2ccc(S(=O)(=O)Cc3cc(F)ccc3F)c([N+](=O)[O-])c2)CC1  4.1%
28. COC(=O)C1(CCSC)NC(c2ccc(OC)cc2OC)C2C(=O)N(c3cccc(C(C)=O)c3)C(=O)C21 (stereo not drawn)  4.9%
29. CCc1ccc(OCC(=O)OC(C)C(=O)NC2CC2)cc1 (stereo not drawn)  5%
30. C#CC(CCN1CCCCC1)(OC)c1ccccc1 (stereo not drawn)  5.2%
31. CCOc1ccc(-n2c(SCC(=O)Nc3ccc(OC)cc3)nc3sc4c(c3c2=O)CCN(C)C4)cc1  5.3%
32. Nc1nnnn1CC(=O)N/N=C/c1ccc(-c2cccc(Cl)c2)o1  5.3%
33. CC1CCC2(CC1)NC(=O)N(CC(=O)c1ccc3c(c1)OCO3)C2=O (stereo not drawn)  5.4%
34. O=C(Nc1ccc(S(=O)(=O)Nc2ccccn2)cc1)c1ccccc1  5.4%
35. COc1ccc(NC(=O)Cn2c(-c3ccc(OC)cc3)cn(-c3ccc(C)cc3)c2=O)cc1  6.2%
36. COc1ccc(N2CCC(N3CCN(C)C(CCO)C3)CC2)cc1 (stereo not drawn)  6.5%
37. CCOc1ccccc1CN1CCN(C2CCC2)CC1CCO (stereo not drawn)  6.5%
38. COCC1CCN(C(=O)C2CCC(=O)N(CC3CCCCC3)C2)CC1 (stereo not drawn)  6.5%
39. CCn1nnnc1SCC(=O)c1ccc(C)cc1C  8.9%
40. COc1cccc(C(=O)Nc2nnc(S(=O)(=O)N3CCCCC3)s2)c1  9.5%
41. Cc1ccc(-c2nc(CS(=O)(=O)CC(=O)NCc3ccc4c(c3)OCO4)c(C)o2)cc1  9.7%
42. Cc1cc(NC(=O)[C@H](C)NC(=O)c2ccco2)ccc1Br  10%
43. CC(=O)N[C@@H](C)C(=O)N1CCC(n2nccc2NC(=O)CCCc2ccccc2)CC1  10.4%
44. CCOC(=O)c1cccc(NC(=O)CCc2nnc3ccc(N4CCOCC4)nn23)c1  10.4%
45. COc1cc(NC(=S)N2CCCC(C)C2)c(OC)cc1Cl (stereo not drawn)  10.6%
46. CNC(=O)COC(=O)c1cc(-c2ccc(OC)cc2)nc2ccccc12  11%
47. CCN1CCN(C2CCCCC2NS(=O)(=O)c2ccc(Cl)cc2)CC1 (stereo not drawn)  11.4%
48. COc1ccc(-c2cc(C(=O)N(C)Cc3ccccc3)c3ccccc3n2)cc1  12.2%
49. COc1ccc(NC(=O)c2cc([N+](=O)[O-])ccc2NC(=O)CNC2CCCCC2C)c(OC)c1 (stereo not drawn)  12.5%
50. CCCC(C)NC(=O)C1CCN(C(=O)C2CC(=O)N(c3ccc(C)cc3)C2)CC1 (stereo not drawn)  13%
51. COC(=O)CN1C(=O)[C@H]2[C@@H](/C=C/c3ccccc3)N3C(=O)CN(Cc4ccccc4)C(=O)[C@@]3(Cc3ccccc3)[C@H]2C1=O  13.4%
52. CCc1nnc(NC(=O)c2cccc(S(=O)(=O)N(C)c3ccc(OC)cc3)c2)s1  13.9%
53. Cn1c(SCC(=O)NC2CCCCC2)nnc1-c1ccc(N)cc1  15.8%
54. COc1cccc(NC(=S)NCCCN2CCOCC2)c1  16.2%
55. Cc1ccc(C)c(S(=O)(=O)Nc2cc(C)on2)c1  16.3%
56. CC(C)=CCCC1(C)C=Cc2c(ccc3c2[nH]c2cc(O)c(C)cc23)O1 (stereo not drawn)  16.5%
57. O=[N+]([O-])c1cc([N+](=O)[O-])c(Oc2cc(F)cc(F)c2F)cc1NN1CCCCC1  16.6%
58. Cn1c(CCNS(=O)(=O)c2ccc(F)cc2)nnc1SCc1cccnc1  17%
59. O=S(=O)(NC1CCCCC1N1CCC(O)CC1)c1ccc(Cl)cc1 (stereo not drawn)  17.2%
60. COc1ccc(N(CC(=O)N2CCOCC2)S(=O)(=O)c2ccccc2)cc1Cl  18.1%
61. COc1cccc2cc(C(=O)N(C)C)c(=O)oc12  18.2%
62. C=CCN1C(=O)C2(OCCCO2)c2cccc(Cl)c21  19.2%
63. Cc1cc(C)c(S(=O)(=O)N(C)CC(=O)NCC2CCCO2)c(C)c1 (stereo not drawn)  20.6%
64. CCOc1ccc(CCNC(=O)CCc2nnc3ccc(N4CCCC4)nn23)cc1OCC  21.2%
65. Cc1ccc(CSc2nnc(-c3cnccn3)n2C)cc1  21.3%
66. CSc1ncccc1C(=O)NC1CCCCCC1  21.8%
67. Cn1c(C(=O)N2CCCC(C(=O)NCc3ccccc3)C2)cc2sccc21 (stereo not drawn)  22.8%
68. CCOc1cccc(-c2nnc(SCC(=O)NC3CC3)n2C)c1  24%
69. CN(C)CCCn1c(SCc2ccc(Cl)cc2)nnc1-c1ccncc1  24%
70. O=C(CCS(=O)(=O)c1ccc2c(c1)NC(=O)CS2)NCc1ccccc1Cl  25.2%
71. CN(CC(=O)Nc1ccc(Cl)cc1)C(=O)CNC(=O)c1ccc2ccccc2c1  27.9%
72. COc1ccc([N+](=O)[O-])cc1N(CC(=O)Nc1ccccc1C(=O)N1CCOCC1)S(C)(=O)=O  29.6%
73. CC(=O)Nc1ccc(NC(=O)CSc2nnnn2-c2ccccc2F)cc1  30%
74. CCOc1ccc(N(CC(=O)NCc2ccc(OC)cc2)S(=O)(=O)c2c(C)noc2C)cc1  30.2%
75. CCN1C(=NCCc2cccnc2)N[C@@H](c2ccccc2)[C@H](C(=O)OC)[C@H]1C  36%
76. CSc1ncccc1C(=O)OCC(=O)N1CCOCC1  39.8%

In the case of `CCCCc1ccc(NC(=S)NCCCN2CCOCC2)cc1`, the inhibition is reported as 52.9% (active).
For `CCn1nnnc1SCC(=O)Nc1ccc(N(C)C)cc1`, the inhibition was 54.4% (active).
For `Cn1c(SCC(=O)NC2CCCCC2)nnc1-c1cc2ccccc2o1`, the inhibition was 55.6% (active).
With `COc1cc(NC(=S)N2CCCC(C)C2)cc(OC)c1OC` (stereo not drawn) the inhibition was 56.3% (active).
`COc1ccccc1N1CCC(N2CCN(CC(C)(C)C)C(CCO)C2)CC1` (stereo not drawn) was tested, and the inhibition was 59.1% (active).
In the case of `COc1ccc(-c2cc(C(=O)n3cnc4ccccc43)c3ccccc3n2)cc1`, the inhibition is reported as 51.6% (active).
For `COCCNC(=O)C1CCN(C(=O)C2CC(=O)N(c3ccc(C)cc3)C2)CC1` (stereo not drawn), the inhibition was 50% (active).
In the case of `CSc1ncccc1C(=O)OCc1ccc(Br)cc1`, the inhibition is reported as 58.3% (active).
For `Cn1c(SCc2ccc(F)cc2)nnc1-c1ccncc1`, the inhibition was 53% (active).
`CCn1c(=S)sc2c(=O)n(CC(=O)Nc3ccc(OC)cc3)c(C)nc21` was tested, and the inhibition was 57.9% (active).
`COc1ccc(CNC(=O)CN(c2ccc(OC)c(Cl)c2)S(=O)(=O)c2ccc(C)cc2)cc1` was tested, and the inhibition was 59.1% (active).
With `O=S(=O)(NC1CCCCC1N1CCCCC1)c1ccc(Cl)cc1` (stereo not drawn) the inhibition was 52% (active).
`COc1cccc2cc(C(=O)NCc3ccc(C)cc3)c(=N)oc12` was tested, and the inhibition was 53.5% (active).
For `CCc1ccc2nc3sc(C(=O)Nc4nnc(CC)s4)c(N)c3cc2c1`, the inhibition was 52.7% (active).
`CC(C)Oc1ccc(C(CC(=O)N2CCOCC2)C(C)C)cc1` (stereo not drawn) was tested, and the inhibition was 53% (active).
For `CCN(CC)c1ccc(NC(=O)CCc2nnc3ccc(N4CCCCC4)nn23)c(C)c1`, the inhibition was 56.7% (active).
In the case of `O=C(Cn1nnc(-c2ccccc2)n1)N/N=C/c1ccc(-c2ccc(Cl)cc2)o1`, the inhibition is reported as 50.8% (active).
